From PubChem BioAssay AID1159580 (chemical genetic matrix, 2015)
Screen size: about 5,500 compounds; about 2,000 (36%) were called active. Inconclusive results (about 18%) are left out. Rule as the data show it: active = normalized growth mostly below about 0.91 (no sharp cut-off); inconclusive = no clear call, values can overlap the other calls; inactive = mostly above about 0.92. Some of the results follow.

Test: chemical genetic growth profiling, strain panel (AID 1159580);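 also: tested at 20 µM; growth read once vehicle control cultures reached saturation at 30 °C; 1 = growth at the plate median or of vehicle wells; lower values mean less growth of the strain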
Conditions: growth OD
[1] = S. cerevisiae deletion strains, locus YAL013W, strain DEP1, hits give low values
[2] = S. cerevisiae deletion strains, locus YBR229C, strain ROT2, hits give low values
[3] = S. cerevisiae deletion strains, locus YDL101C, strain DUN1, hits give low values
[4] = S. cerevisiae deletion strains, locus YDR150W, strain NUM1, hits give low values
[5] = S. cerevisiae deletion strains, locus YEL061C, strain CIN8, hits give low values
[6] = S. cerevisiae deletion strains, locus YGR078C, strain PAC10, hits give low values
[7] = S. cerevisiae deletion strains, locus YHR030C, strain SLT2, hits give low values
[8] = S. cerevisiae deletion strains, locus YHR087W, strain rtc3, hits give low values
[9] = S. cerevisiae deletion strains, locus YJR043C, strain POL32, hits give low values
[10] = S. cerevisiae deletion strains, locus YJR075W, strain HOC1, hits give low values
[11] = S. cerevisiae deletion strains, locus YLR039C, strain RIC1, hits give low values
[12] = S. cerevisiae deletion strains, locus YLR058C, strain SHM2 (second series), hits give low values
[13] = S. cerevisiae deletion strains, locus YLR085C, strain ARP6, hits give low values
[14] = S. cerevisiae deletion strains, locus YLR262C, strain YPT6, hits give low values
[15] = S. cerevisiae deletion strains, locus YML094W, strain GIM5, hits give low values
[16] = S. cerevisiae deletion strains, locus YMR219W, strain ESC1, hits give low values
[17] = S. cerevisiae deletion strains, locus YMR263W, strain SAP30, hits give low values
[18] = S. cerevisiae deletion strains, locus YNL153C, strain GIM3, hits give low values
[19] = S. cerevisiae deletion strains, locus YNL298W, strain CLA4 (second series), hits give low values
[20] = S. cerevisiae deletion strains, locus YNL322C, strain KRE1, hits give low values
[21] = S. cerevisiae deletion strains, locus YNR030W, strain Alg12, hits give low values
[22] = S. cerevisiae deletion strains, locus YOL006C, strain TOP1, hits give low values
[23] = S. cerevisiae deletion strains, locus YPL055C, strain LGE1, hits give low values
[24] = S. cerevisiae deletion strains, locus YPL241C, strain CIN2, hits give low values
[25] = S. cerevisiae deletion strains, locus YPR135W, strain CTF4, hits give low values
[26] = S. cerevisiae strains, strain wild type, hits give low values
[27] = S. cerevisiae deletion strains, locus YMR307W, strain GAS1, hits give low values

Measured: normalized growth

Nc1ccc(-n2nc(C(F)(F)F)cc2C(F)(F)F)cc1
inactive: [1] 1 | [2] 0.986 | [3] 1 | [4] 0.902 | [5] 0.998 | [6] 1.01 | S. cerevisiae deletion strains, locus YGR229C, strain SMI1, hits give low values 0.99 | [8] 1.01 | [9] 0.992 | [10] 0.938 | [11] 0.842 | [12] 0.975 | [14] 0.904 | [15] 0.975 | [16] 0.986 | [17] 0.963 | [18] 1 | [19] 0.855 | [20] 0.969 | [21] 0.951 | [22] 0.866 | [23] 0.929 | [25] 0.694 | [26] 0.974
active: [7] 0.661 | [13] 0.603 | [24] 0.825

O=C(O)/C=C/C(=O)Nc1ccc(-n2nc(C(F)(F)F)cc2C(F)(F)F)cc1
inactive: [1] 0.987 | [2] 1 | S. cerevisiae deletion strains, locus YCL061C, strain MRC1, hits give low values 1.01 | [3] 0.97 | S. cerevisiae deletion strains, locus YDL134C, strain PPH21, hits give low values 1.02 | [4] 0.992 | [5] 1.03 | [6] 1.01 | [7] 1.11 | [8] 0.995 | S. cerevisiae deletion strains, locus YJL187C, strain SWE1, hits give low values 1.01 | [9] 1 | [10] 1.08 | S. cerevisiae deletion strains, locus YKL190W, strain CNB1, hits give low values 1.02 | [11] 1.04 | [12] 1.02 | [13] 1.07 | [14] 1.03 | [15] 1.02 | [16] 1.01 | [17] 1.02 | [27] 1.14 | S. cerevisiae deletion strains, locus YNL128W, strain TEP1, hits give low values 1.02 | [18] 0.989 | [19] 1.05 | [20] 1 | [21] 1.02 | [22] 1.09 | [23] 1 | [24] 1.01 | [25] 1.06 | [26] 1.02

Oc1ccc2c3c1O[C@H]1c4[nH]c5ccccc5c4C[C@@]4(O)C(C2)N(CC2CC2)CCC314 (some centres undefined)
inactive: [1] 0.989 | S. cerevisiae deletion strains, locus YAL040C, strain CLN3, hits give low values 1 | S. cerevisiae deletion strains, locus YCL061C, strain MRC1 (second series), hits give low values 1.01 | S. cerevisiae deletion strains, locus YDR363W, strain ESC2, hits give low values 1.02 | S. cerevisiae deletion strains, locus YER002W, strain NOP16, hits give low values 1.02 | [6] 1.02 | [17] 1.01 | [27] 0.993 | S. cerevisiae deletion strains, locus YNL175C, strain NOP13, hits give low values 1.02 | S. cerevisiae deletion strains, locus YNL197C, strain WHI3, hits give low values 1 | S. cerevisiae deletion strains, locus YNL224C, strain SQS1, hits give low values 1.01 | [20] 0.999 | S. cerevisiae deletion strains, locus YOR083W, strain WHI5 (second series), hits give low values 1.01 | [23] 0.987

Fc1ccc(NC(=S)N2CCCN(Cc3ccc(Cl)cc3Cl)CC2)cc1
active: S. cerevisiae deletion strains, locus YLR113W, strain HOG1, hits give low values 0.821
inactive: S. cerevisiae deletion strains, locus YAR019C, strain CDC15, hits give low values 0.989 | S. cerevisiae deletion strains, locus YBL105C, strain PKC1, hits give low values 0.984 | S. cerevisiae deletion strains, locus YBR135W, strain CKS1, hits give low values 0.992 | S. cerevisiae deletion strains, locus YBR136W, strain MEC1, hits give low values 0.985 | S. cerevisiae deletion strains, locus YBR160W, strain CDC28, hits give low values 0.982 | S. cerevisiae deletion strains, locus YDL017W, strain CDC7, hits give low values 0.982 | S. cerevisiae deletion strains, locus YDL028C, strain MPS1, hits give low values 0.99 | [3] 0.985 | S. cerevisiae deletion strains, locus YDL108W, strain KIN28, hits give low values 0.992 | S. cerevisiae deletion strains, locus YDL132W, strain cdc53, hits give low values 0.989 | S. cerevisiae deletion strains, locus YDL214C, strain PRR2, hits give low values 0.987 | S. cerevisiae deletion strains, locus YDR052C, strain DBF4, hits give low values 0.986 | S. cerevisiae deletion strains, locus YDR054C, strain cdc34, hits give low values 0.982 | S. cerevisiae deletion strains, locus YDR226W, strain ADK1, hits give low values 0.973 | S. cerevisiae deletion strains, locus YDR477W, strain SNF1, hits give low values 1 | S. cerevisiae deletion strains, locus YER123W, strain YCK3, hits give low values 1.02 | S. cerevisiae deletion strains, locus YER133W, strain GLC7, hits give low values 1 | S. cerevisiae deletion strains, locus YFL009W, strain cdc4, hits give low values 0.992 | S. cerevisiae deletion strains, locus YFL029C, strain CAK1, hits give low values 0.979 | S. cerevisiae deletion strains, locus YFR003C, strain YPI1, hits give low values 0.984 | S. cerevisiae deletion strains, locus YFR019W, strain FAB1, hits give low values 0.998 | S. cerevisiae deletion strains, locus YFR028C, strain CDC14, hits give low values 0.997 | S. cerevisiae deletion strains, locus YGR040W, strain KSS1, hits give low values 1.01 | S. cerevisiae deletion strains, locus YGR052W, strain FMP48, hits give low values 1.09 | S. cerevisiae deletion strains, locus YGR092W, strain DBF2, hits give low values 1.01 | [7] 0.903 | S. cerevisiae deletion strains, locus YHR079C, strain IRE1, hits give low values 0.964 | S. cerevisiae deletion strains, locus YHR082C, strain KSP1, hits give low values 1.15 | S. cerevisiae deletion strains, locus YHR205W, strain SCH9, hits give low values 0.989 | S. cerevisiae deletion strains, locus YIL147C, strain SLN1, hits give low values 0.977 | S. cerevisiae deletion strains, locus YJL095W, strain BCK1, hits give low values 1.02 | S. cerevisiae deletion strains, locus YJL128C, strain PBS2, hits give low values 0.959 | S. cerevisiae deletion strains, locus YJL157C, strain FAR1, hits give low values 1.01 | S. cerevisiae deletion strains, locus YJR016C, strain ILV3, hits give low values 0.992 | S. cerevisiae deletion strains, locus YJR066W, strain TOR1 (second series), hits give low values 0.966 | S. cerevisiae deletion strains, locus YJR066W, strain TOR1, hits give low values 1.11 | S. cerevisiae deletion strains, locus YKL048C, strain ELM1, hits give low values 0.981 | S. cerevisiae deletion strains, locus YKL067W, strain YNK1, hits give low values 0.989 | S. cerevisiae deletion strains, locus YKL101W, strain HSL1, hits give low values 0.987 | S. cerevisiae deletion strains, locus YKL193C, strain SDS22, hits give low values 0.994 | S. cerevisiae deletion strains, locus YKL203C, strain TOR2, hits give low values 1.05 | S. cerevisiae deletion strains, locus YLR133W, strain CKI1, hits give low values 1.01 | S. cerevisiae deletion strains, locus YLR403W, strain SFP1, hits give low values 1.01 | S. cerevisiae deletion strains, locus YML070W, strain DAK1, hits give low values 1 | S. cerevisiae deletion strains, locus YMR001C, strain CDC5, hits give low values 0.992 | S. cerevisiae deletion strains, locus YMR205C, strain PFK2 (second series), hits give low values 0.994 | S. cerevisiae deletion strains, locus YMR277W, strain FCP1, hits give low values 0.992 | S. cerevisiae deletion strains, locus YNL006W, strain LST8, hits give low values 0.987 | S. cerevisiae deletion strains, locus YNL020C, strain ARK1, hits give low values 1 | S. cerevisiae deletion strains, locus YNL161W, strain CBK1, hits give low values 0.98 | S. cerevisiae deletion strains, locus YNL183C, strain NPR1, hits give low values 1.09 | S. cerevisiae deletion strains, locus YNL207W, strain RIO2, hits give low values 0.984 | S. cerevisiae deletion strains, locus YNL222W, strain SSU72, hits give low values 0.992 | S. cerevisiae deletion strains, locus YNL307C, strain MCK1 (second series), hits give low values 1 | S. cerevisiae deletion strains, locus YOL078W, strain AVO1, hits give low values 0.996 | S. cerevisiae deletion strains, locus YOL136C, strain PFK27, hits give low values 1.01 | S. cerevisiae deletion strains, locus YOR061W, strain CKA2, hits give low values 1.01 | S. cerevisiae deletion strains, locus YOR119C, strain RIO1, hits give low values 1.08 | S. cerevisiae deletion strains, locus YOR231W, strain MKK1, hits give low values 0.985 | S. cerevisiae deletion strains, locus YOR329C, strain SCD5, hits give low values 0.986 | S. cerevisiae deletion strains, locus YPL031C, strain PHO85, hits give low values 1.02 | S. cerevisiae deletion strains, locus YPL153C, strain RAD53, hits give low values 1.02 | S. cerevisiae deletion strains, locus YPL204W, strain HRR25, hits give low values 0.982 | S. cerevisiae deletion strains, locus YPL209C, strain IPL1, hits give low values 0.983 | S. cerevisiae deletion strains, locus YPL256C, strain CLN2, hits give low values 0.888 | S. cerevisiae deletion strains, locus YPR025C, strain CCL1, hits give low values 0.987 | S. cerevisiae deletion strains, locus YPR106W, strain ISR1, hits give low values 0.99 | S. cerevisiae deletion strains, locus YPR111W, strain DBF20, hits give low values 0.975 | S. cerevisiae deletion strains, strain NNK1, hits give low values 0.983 | S. cerevisiae deletion strains, strain TSCII, hits give low values 0.984
